# KB-3-1 cytotox: kills parental KB-3-1 adenocarcinoma cells; 1.4% of 400,000 active; AID 1347075; KB-3-1 viability, CellTiter-Glo ATP luminescence, 72 h; Potency, µM (titrated, usually from 46.1 µM), actives largely listed as cytotoxic; further: potency means the concentration at half of the fitted maximal effect; on the % scale 0 is the no-effect control and ±100 the full control effect; nearly all actives have a fitted effect of over 60% in size
#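 72 h, 37 °C compound treatment of KB-3-1 parental cells; CellTiter-Glo added, 10 min, luminescence read. Data corrected against DMSO-only plates and normalized before curve fitting.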
# S-ASM inh: inhibitors of human secretory acid sphingomyelinase; 0.006% of 340,000 active; Potency, µM (series often up to 57.5 µM), without a hit: top-dose activity change, negative = inhibition, usual class: inhibitors; placental ASM, HMU-PC fluorogenic substrate, 60 min; further: potency means the concentration at half of the fitted maximal effect
# Target sequence (P17405 47-631 limits assumed): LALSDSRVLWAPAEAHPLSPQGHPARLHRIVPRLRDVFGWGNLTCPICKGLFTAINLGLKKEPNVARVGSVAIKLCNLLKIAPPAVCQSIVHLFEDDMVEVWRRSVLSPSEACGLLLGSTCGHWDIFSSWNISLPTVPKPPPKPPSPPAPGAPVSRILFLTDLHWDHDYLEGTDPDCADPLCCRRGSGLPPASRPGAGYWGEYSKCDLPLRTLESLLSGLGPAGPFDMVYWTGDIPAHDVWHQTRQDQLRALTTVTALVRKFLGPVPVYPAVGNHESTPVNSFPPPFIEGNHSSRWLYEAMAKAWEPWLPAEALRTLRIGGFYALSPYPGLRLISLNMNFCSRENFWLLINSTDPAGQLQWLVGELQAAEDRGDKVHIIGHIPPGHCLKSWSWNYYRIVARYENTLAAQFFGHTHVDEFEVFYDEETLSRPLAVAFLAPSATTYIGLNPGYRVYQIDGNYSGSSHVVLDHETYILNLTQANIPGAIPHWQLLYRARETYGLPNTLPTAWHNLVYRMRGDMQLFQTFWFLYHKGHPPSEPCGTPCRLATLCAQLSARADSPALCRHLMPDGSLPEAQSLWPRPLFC
#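 Fluorogenic HMU-PC substrate (9 uM final) is turned over by placental ASM in 60 min at 37 C after a 10 min compound preincubation. Reaction ended by alkaline stop (pH 10), with fluorescence read at 386/447 nm.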
# MCF10A rereplic: inducers of DNA re-replication in MCF 10A breast cells; MCF 10A DNA re-replication, Hoechst nuclear intensity, 48 h; Potency, µM (titrated, usually from 46.1 µM), inactives show top-dose activity, positive = re-replication, hits mostly activators; 2.9% of 350,000 active; AID 624296; further: potency means the concentration at half of the fitted maximal effect; % of control where 0% means no effect; nearly all actives have a fitted effect of over 50% in size
# SW480 rereplic: DNA re-replication induction in SW480 cells. SW480 DNA re-replication, Hoechst DNA content imaging, 48 h. Potency, µM (series often up to 46.1 µM), without a hit: at the highest dose re-replication activation, usual class: activators. 1.8% of 340,000 active; further: potency means the concentration at half of the fitted maximal effect; % of control where 0% means no effect; nearly all actives have a fitted effect of over 55% in size
#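 DNA re-replication was detected as more nuclei of elevated Hoechst intensity after 48 hr exposure to compound (23 nL pinned per well of 250 cells).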
# KB-V1 MDR tox: KB-V1 MDR subline cytotoxicity | Potency, µM (doses to about 46.1 µM), hits mostly cytotoxic | 3.4% of 400,000 active | KB-V1 MDR cells viability, CellTiter-Glo, 72 h; further: potency means the concentration at half of the fitted maximal effect; on the % scale 0 is the no-effect control and ±100 the full control effect; nearly all actives have a fitted effect of over 60% in size
#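 Cells of the MDR subline KB-V1 are plated, dosed with compound at multiple concentrations, and incubated 72 h at 37 degrees C; CellTiter-Glo is then added and luminescence read after 10 min.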
# Giardia kill: Giardia lamblia killing; 0.15% of 340,000 active; Giardia lamblia trophozoite viability; activity change, % at 7.66 µM, hits read low; in the data active means activity change below about -80%; inconclusive means between about -30% and that limit;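 further: parasites exposed to compound for two days anaerobically before the ATP read; on the % scale 0 is the no-effect control and ±100 the full control effect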
#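 Giardia lamblia trophozoites (100 cells/well) were incubated with compounds for 48 h at 37 deg C under anaerobic conditions. Viability was read as ATP content by one-step luminescence after 15-30 min at room temperature.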
# * = called active by the depositor; i = inactive; u = inconclusive; x = no result shown; [ ] = dose if it differs, or a comment. Rows were chosen to be rich in hits. Some 6.9% of all compounds tested hit in one or more screens of this group. Unless noted, the call rests on the fitted dose curve; in most records, active means well fitted curve in the direction sought with a large enough effect; inconclusive means small, poorly fitted or top-dose-only effect, or another doubt; inactive means no such curve, though single readings can be large; an effect the other way counts as inactive or inconclusive.
SMILES,KB-3-1 cytotox,S-ASM inh,MCF10A rereplic,SW480 rereplic,KB-V1 MDR tox,Giardia kill
CCOc1ccccc1C(=O)N1CCc2cc(OC)c(OC)cc2C1COc1ccc2c(C)cc(=O)oc2c1 (centres undefined),i,x,x,x,i,x
COc1ccc(C(=O)Nc2ccc3[nH]ncc3c2)cc1OC,i,-1%,-3%,5%,i,-14
CCOc1ccc(OCc2ccc(C(=O)NCc3ccncc3)o2)cc1,i,3%,18µM*,-2%,u,0
COc1cc2c(NC3CCN(C)CC3)nc(N3CCCCC3)nc2cc1OCCCN(C)C,u,x,x,x,i,x
CCCCCCCCCCCCCC[N+](C)(C)Cc1ccccc1,18µM*,x,27µM*,27µM*,i,x
N#Cc1c(N)nc2c(c1-c1ccc(F)cc1)CCC2,i,354%,13µM*,u,i,9
Cc1ccc(-n2cc(C(=O)c3cc(Cl)ccc3O)cc(C#N)c2=O)cc1,i,-6%,u,7%,16µM*,10
CCOc1ccc(CCNC(=O)COC(=O)C2=NNC(=O)CC2)cc1OCC,i,-4%,-1%,-2%,u,-8
CCOC(=O)c1c(C=O)c(C)n(Cc2ccc(Cl)cc2)c1C,i,-21%,12µM*,1%,3.7µM*,17
COCCn1c(COc2ccc(C)cc2)nc2ccccc21,i,0%,3%,u,u,-14
CC(=O)c1ccc(S(=O)(=O)Nc2cccc(-c3ccc(N4CCCCCC4)nn3)c2)cc1,u,x,x,x,i,x
CCOC(=O)C1=C(C)NC2=C(C(=O)CCC2)C1c1cccs1 (centres undefined),i,93%,3%,-6%,i,3
COc1ccccc1NC1=C(Cl)C(=O)N(c2ccccc2)C1=O,i,-7%,-3%,10µM*,i,16
O=C(C(Cl)Cl)N1c2ccccc2OCC1c1ccccc1 (centres undefined),18µM*,-4%,u,-1%,u,-3
CCCCOC(=O)NC1CCc2cc(OC)c(OC)c(OC)c2-c2ccc(SC)c(=O)cc21 (centres undefined),0.15µM*,-11%,u,u,0.29µM*,-12
Cc1ccccc1Cn1c(=N)n(CC(=O)c2ccc([N+](=O)[O-])cc2)c2ccccc21,u,-8%,u,1%,18µM*,6
CCOc1ccc2nc(SCC(=O)c3ccc(C)s3)sc2c1,i,-2%,3%,-3%,i,-11
COc1cc(C(=O)OCC(=O)NC(=O)NCc2ccccc2)ccc1OC(F)F,i,-7%,2%,-3%,i,-5
CCOC(=O)c1sc(NC(=O)CSc2n[nH]c(-c3ccncc3)n2)c(C#N)c1C,u,-6%,24%,-3%,i,-2
COC(=O)c1cc2c(n1S(=O)(=O)c1ccc(C)cc1)C(=O)C(=O)c1[nH]cc(C(=O)OCc3ccccc3)c1-2,3.3µM*,-22%,8%,u,7.3µM*,10
CC(C)(CO)C(O)C(=O)NCCCC(=O)O (centres undefined),x,x,2%,1%,x,x
COc1ccc(NC(=O)c2c(C(=O)Nc3ccccc3)sc3nc(C)cc(=O)n23)cc1,i,x,x,x,i,x
CCOC(=O)N1CCN(C(=O)C2CCN(S(=O)(=O)c3cc(Cl)ccc3Cl)CC2)CC1,i,2%,3%,-3%,u,-17
O=[N+]([O-])c1ccc(N/N=C/c2cn(-c3ccccc3)nc2-c2ccccc2)cc1,i,-8%,1.6µM*,10µM*,u,1
COC(=O)c1ccc(C2N=C(c3cccs3)CC(c3ccccc3O)N2)cc1 (centres undefined),i,16%,18µM*,u,i,-18
SMILES,KB-3-1 cytotox,S-ASM inh,MCF10A rereplic,SW480 rereplic,KB-V1 MDR tox,Giardia kill
Cc1nc2c(-c3ccccc3)c[nH]n2c(=O)c1Cc1ccccc1,12µM*,-5%,u,17%,u,6
CCCNC(=O)C(Cc1ccccc1)NC(=O)c1ccccn1 (centres undefined),u,7%,3%,-5%,i,10
COc1ccc(-c2cn3nc(N4CCCC(C(=O)NCc5ccccc5Cl)C4)sc3n2)cc1 (centres undefined),i,x,x,x,i,x
O=C(N/N=C/c1ccco1)c1cc(-c2ccccc2)nc2ccccc12,i,-1%,u,-10%,u,7
Cc1cccc(-n2c(C)nc3cc(C(=O)NCc4ccc5c(c4)OCO5)ccc32)c1,i,-1%,-68%,u,16µM*,18
COc1cc(O)oc1C=Nc1ccc(Cl)cc1,i,11%,9%,-18%,i,7
COc1ccc(C)cc1NC(C)C(=O)c1c[nH]c2ccccc12 (centres undefined),i,x,x,x,i,x
Nc1ncnc2c(C3OC(CO)C(O)C3O)scc12 (centres undefined),0.1µM*,100%,u,u,u,68
O=C(Nc1ccccn1)c1cc(-c2ccc(Cl)s2)nc2ccccc12,u,107%,21µM*,-2%,u,u
CCNC(=O)NS(=O)(=O)c1cnccc1Nc1cccc(Cl)c1,i,-2%,-6%,29µM*,i,-13
CCOc1ccc(C(C)=O)cc1COc1cccnc1[N+](=O)[O-],u,-5%,u,21µM*,12µM*,u
COc1ccccc1C(=O)NNC1=C(C(=O)C(F)(F)F)CCC1,i,-5%,4.1µM*,2.6µM*,i,-18
Cc1ccc(-c2csc3nnc(SCC(=O)Nc4cccc(C)n4)n23)cc1,i,-2%,3%,-2%,7.3µM*,-5
O=C(CCn1c(=S)oc2ccccc21)Nc1ccccc1Br,i,1%,8%,-14%,i,9
COc1cccc(/C=N/Nc2ccnc(=O)[nH]2)c1O,4.6µM*,-1%,u,u,u,-11
COc1ccccc1OCC(=O)NN=C(Cc1ccccc1)Cc1ccccc1,i,-2%,u,u,u,0
Nc1ccc(Oc2ccc3nc(-c4ccccc4)c(-c4ccccc4)nc3c2)cc1,u,-4%,11%,11%,u,-15
CC(C)CN(CCNC(=O)c1cc(-c2cccs2)nc2ccccc12)CC(C)C,i,x,x,x,i,x
CN(C)CCN1C(=O)c2oc3ccccc3c(=O)c2C1c1cccc(Br)c1 (centres undefined),i,-2%,0%,-7%,10µM*,3
